Algae TAG accum: inducers of TAG accumulation in Chlamydomonas, primary screen, qHTS, Chlamydomonas reinhardtii. Nile Red fluorescence, 72 h. AID 1159537, 2015. actives 0.84% (n = 44,000). calls only at 10 µM (by protocol); call rule not given here;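 note: hits raise Nile Red signal meaning more stored TAG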
Active calls of the source: *; i = inactive; + = active, no number. This excerpt belongs to a sample that is enriched for hits.

SMILES | Algae TAG accum
CCC(C)c1ccccc1OCCCN1CCOCC1 (stereo not drawn) | +
Oc1ccc(Br)cc1CN1CCC(N2CCOCC2)CC1 | +
CC1CCCCN1S(=O)(=O)c1ccc(NC(=O)c2ccc(Cl)cc2Cl)cc1 (stereo not drawn) | +
COc1ccccc1N1CCN(C(=O)COc2ccc(Br)cc2Cl)CC1 | i
Cc1ccc(OCCCCN2CCCC2)c([N+](=O)[O-])c1 | i
COc1ccc(C(=O)N2CCN(C3C4CC5CC(C4)CC3C5)CC2)cc1 (stereo not drawn) | i
O=C1CC(N2CCC(O)CC2)C(=O)N1c1ccc(F)cc1 (stereo not drawn) | i
NC(=O)C1CCN(C2CC(=O)N(c3ccccc3Cl)C2=O)CC1 (stereo not drawn) | i
Cc1ccc([N+](=O)[O-])cc1Cc1cc(F)ccc1F | i
O=C(Cc1ccccc1)Nc1ccc(Nc2ccccc2)cc1 | i
CC(C)c1cc(NS(=O)(=O)c2ccccc2N)cc(C(C)C)c1O | i
C=C(C)CN(CC)C(=O)C1CCN(Cc2ccc(Cl)cc2)CC1 | +
CCCCOc1ccccc1NC(=O)c1cc(OCC)c(OCC)c(OCC)c1 | i
CCc1nnc(NC(=O)c2cccc([N+](=O)[O-])c2C)s1 | i
Fc1ccccc1N1CCN(CC2CCCCC2)CC1 | +
CCOC(=O)N1CCN(CC(O)COc2ccc(C(C)(C)C)cc2)CC1 (stereo not drawn) | i
CCCOc1ccc(C(=O)Nc2ccc(C)cc2)cc1 | i
COc1ccccc1N1CCN(C2CCN(Cc3cccc(F)c3)CC2)CC1 | +
COc1cccc(OCCCOc2cccc(C=O)c2)c1 | i
COc1ccc(N(C(C)C(=O)Nc2ccc(OC)c(OC)c2)S(C)(=O)=O)cc1 (stereo not drawn) | i
O=C(CCC1CCCCC1)Nc1ccc(F)cc1F | i
c1ccc(-c2ccccc2OCCCN2CCOCC2)cc1 | i
CCc1cccc(OCCCCN2CCOCC2)c1 | i
CCCN(CCO)CC1=CC[C@H]2C[C@@H]1C2(C)C | i
O=[N+]([O-])c1ccc(CN2CCCCC2)cc1 | i
SMILES | Algae TAG accum
Clc1cccc(N2CCN(Cc3ccsc3)CC2)c1 | +
CCNC(=O)CC1Nc2ccccc2NC1=O (stereo not drawn) | i
O=C(Nc1cccc(NC(=O)c2ccncc2)c1)c1ccncc1 | i
O=c1[nH]cnc2c1cnn2CCOc1ccccc1 | i
O=C(Nc1cc(-c2ccc(F)cc2)[nH]n1)c1ccc([N+](=O)[O-])cc1 | i
Cc1c(Cl)cccc1NC(=O)CCN1C(=O)c2cccc([N+](=O)[O-])c2C1=O | i
O=C(COc1ccc(Br)cc1)NC1CCCC1 | i
N#C/C(=C\c1ccc(-c2ccccc2[N+](=O)[O-])o1)c1nn(CCO)c(N)c1C#N | i
O=C(CN1CCCCC1)Nc1ncc(Cc2ccc(F)cc2)s1 | +
O=S(=O)(c1ccc(Cl)c(Cl)c1Cl)N1CCN(c2ccc(F)cc2)CC1 | +
Cc1ccccc1C(=O)Nc1cccc(NC(=O)c2ccc(C)c([N+](=O)[O-])c2)c1 | i
CN1CCC(N(C)Cc2coc3ccccc3c2=O)CC1 | i
COc1ccc(CN2CCN(Cc3ccc(SC)cc3)CC2)c(OC)c1OC | i
CCCC(=O)Nc1ccc(NC(=O)c2ccc(Br)cc2)cc1 | i
Clc1ccccc1-c1nnc(-c2ccccc2Cl)o1 | i
COc1cc(C(=O)Nc2cccc(NC(=O)c3ccccc3)c2)cc(OC)c1OC | i
C=CCc1ccccc1OCC(O)CN1C(C)CCCC1C (stereo not drawn) | i
COc1ccc(CNC2CCCC2)cc1C | i
O=C(CSc1nnnn1Cc1ccccc1)Nc1c(Cl)cccc1Cl | i
COc1ccc(-c2csc(NC(=O)c3ccccc3Cl)n2)cc1Br | i
O=C(Nc1ccccc1F)c1ccc(Br)cc1 | i
O=c1[nH]nc(-c2ccccc2)c2cc3c(-c4ccccc4)n[nH]c(=O)c3cc12 | i
O=C(Nc1ccccc1C(=O)NCc1cccnc1)c1ccc(F)cc1 | i
Cc1ccc(NS(=O)(=O)c2ccc([N+](=O)[O-])cc2)cc1 | i
CCCOc1ccc(N2CC(C(=O)Nc3cc(C)ccc3F)CC2=O)cc1 (stereo not drawn) | i
SMILES | Algae TAG accum
CC(C)(Oc1ccc(Cl)cc1)C(=O)Nc1ccccc1Br | i
O=C(Nc1ccc(Oc2ccc(Br)cc2)cc1)c1ccc([N+](=O)[O-])cc1 | i
CN1CCCN(Cc2cccc(Oc3ccccc3)c2)CC1 | +
CCOC(=O)N1CCN(Cc2cccc([N+](=O)[O-])c2)CC1 | i
Cc1ccc(OCCCN2CCCC2)c(Br)c1 | i
Clc1cc(Br)ccc1OCCOCCN1CCOCC1 | +

Assay outcomes from PubChem.
